Assay outcomes from PubChem.
This is a sample that favours compounds with a hit; in the whole collection about 2.1% have one here.
AF4-AF9 inh – inhibitors of AF4 peptide binding to AF9, primary screen, biochemical, AlphaScreen, biotin-AF4 peptide, FLAG-AF9, single point | AID 651704, 2012 | Protein AF-9 (Homo sapiens), P42568 | inhibition, % at 10 µM | 350,000 compounds, 0.47% hits;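 active = every replicate reaching a set inhibition limit, whatever the replicate mean, cut at about 25% in these data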;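 also: 0% = plate neutral control median and 100% = total signal loss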
HIV Env fusion – inhibitors of HIV-1 Env-driven cell-cell fusion, primary screen, HeLa-JRFL effector, CEM21 target cells, luciferase | inhibition, % at 12.3 µM | 360,000 compounds, 1.1% hits;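 active = mean replicate inhibition score of at least 50 and every replicate individually at or above 50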;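 also: 0% = plate neutral controls and 100% = maraviroc near 300 nM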
PGC1a acetyl inh – inhibitors of PGC1a acetylation signal, primary screen, cell-based, U2OS, AlphaScreen, inhibitor mode | 350,000 compounds, 0.17% hits | AlphaScreen anti-acetyl-lysine; with virally co-expressed GCN5 acetyltransferase | inhibition, % at 15.6 µM;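 active = every replicate shows inhibition of at least 40%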;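 also: 0% = neutral control wells and 100% = positive control wells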
GSIS activator – GLuc luminescence reporter in INS-1E cells, primary screen for activators of glucose-dependent secretion of insulin. activation, % at 16.6 µM. 370,000 compounds, 0.61% hits. AID 743287, 2014. INS-1E GLuc reporter insulin secretion, 2-3 h;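 active = lowest replicate activation of at least 40%, so every replicate reaches that level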;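 also: 0% = median of neutral control wells and 100% = median of IBMX positive control wells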
NSD2 inh – NSD2 histone methyltransferase inhibitors, primary screen, biochemical, AlphaScreen, single concentration, set 2 | 310,000 compounds, 0.54% hits | Histone-lysine N-methyltransferase NSD2 (Homo sapiens), O96028 | AID 743445, 2014 | inhibition, % at 12.5 µM | NSD2 peptide methylation, 120 min; in the data active = inhibition above about 50%
Target sequence (O96028 whole entry, looked up): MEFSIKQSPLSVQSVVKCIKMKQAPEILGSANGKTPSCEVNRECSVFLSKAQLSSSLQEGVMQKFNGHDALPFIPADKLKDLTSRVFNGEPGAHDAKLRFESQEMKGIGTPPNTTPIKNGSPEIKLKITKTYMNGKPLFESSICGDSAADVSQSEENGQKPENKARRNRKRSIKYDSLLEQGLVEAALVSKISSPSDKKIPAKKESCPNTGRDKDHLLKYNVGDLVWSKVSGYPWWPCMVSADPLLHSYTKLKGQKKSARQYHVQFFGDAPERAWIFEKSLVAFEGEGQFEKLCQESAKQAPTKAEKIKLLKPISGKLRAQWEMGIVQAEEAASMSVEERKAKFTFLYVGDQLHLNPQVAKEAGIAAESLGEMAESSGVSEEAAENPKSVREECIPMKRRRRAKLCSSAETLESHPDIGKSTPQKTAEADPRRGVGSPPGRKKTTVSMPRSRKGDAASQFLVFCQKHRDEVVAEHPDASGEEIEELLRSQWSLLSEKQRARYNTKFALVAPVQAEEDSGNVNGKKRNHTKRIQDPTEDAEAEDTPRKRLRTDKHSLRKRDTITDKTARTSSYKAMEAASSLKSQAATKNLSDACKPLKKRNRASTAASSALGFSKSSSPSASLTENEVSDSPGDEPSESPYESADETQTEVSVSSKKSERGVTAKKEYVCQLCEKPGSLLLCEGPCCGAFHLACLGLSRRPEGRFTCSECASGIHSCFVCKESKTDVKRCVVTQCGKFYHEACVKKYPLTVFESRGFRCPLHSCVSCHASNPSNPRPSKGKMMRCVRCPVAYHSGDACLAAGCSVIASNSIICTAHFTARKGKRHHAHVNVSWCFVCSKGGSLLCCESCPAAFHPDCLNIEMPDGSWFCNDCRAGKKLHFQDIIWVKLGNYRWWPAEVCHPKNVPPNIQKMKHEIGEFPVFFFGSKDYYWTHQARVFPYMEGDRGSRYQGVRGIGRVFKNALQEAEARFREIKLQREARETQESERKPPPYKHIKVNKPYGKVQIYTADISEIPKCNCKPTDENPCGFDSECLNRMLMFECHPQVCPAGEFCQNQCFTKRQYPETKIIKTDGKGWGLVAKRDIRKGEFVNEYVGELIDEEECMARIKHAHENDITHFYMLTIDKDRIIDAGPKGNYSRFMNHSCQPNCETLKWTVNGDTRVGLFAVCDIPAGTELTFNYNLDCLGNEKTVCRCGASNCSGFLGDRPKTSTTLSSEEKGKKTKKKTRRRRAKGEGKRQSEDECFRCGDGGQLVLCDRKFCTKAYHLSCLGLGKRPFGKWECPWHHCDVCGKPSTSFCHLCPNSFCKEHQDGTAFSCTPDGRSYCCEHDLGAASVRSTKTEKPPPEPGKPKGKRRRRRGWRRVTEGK
* = called active by the depositor; x = no result shown; [ ] = another dose, or the depositor's remark.

SMILES	AF4-AF9 inh	HIV Env fusion	PGC1a acetyl inh	GSIS activator	NSD2 inh
COc1ccc(-c2ccc3c(c2)[C@@H]2[C@@H](CCN2C(=O)C2CCCCC2)[C@@H](CO)N3C)cc1	-3	x	5	-14	x
O=C(COc1ccc(Cl)cc1Cl)N1CCCN(C(=O)COc2ccc(Cl)cc2Cl)CC1	x	83*	5	-25	-1
COc1ccc(NC(=O)Nc2ccc3c(c2)C(=O)N([C@@H](C)CO)C[C@@H](C)[C@@H](CN(C)Cc2ccc4c(c2)OCO4)OCCCC[C@@H](C)O3)cc1	22	10[16.7 µM]	7	-20	x
COc1ccc(CC(NC(C)=O)C(=O)NC2CCN(S(=O)(=O)c3ccccc3)CC2)c(OC)c1 (stereo not given)	0	-2	0	-2	1
CO[C@@H]1CN(C)C(=O)c2ccc(NC(=O)Nc3cccc(F)c3)cc2OC[C@@H](C)N(C(=O)Nc2cccc(F)c2)C[C@H]1C	2	74*[16.7 µM]	-8	-9	x
CCOC(=O)Cc1cc(=O)n2[nH]c(-c3ccc(C)cc3)cc2n1	x	-28	19	65*	21
O=c1oc(-c2ccccc2F)nc2scc(-c3ccccc3)c12	2	64*	6	x	-3
CCOc1ccc(OCc2cccc(C(=O)N/N=C/c3cccnc3)c2)cc1	x	69*	-3	-1	8
COc1ccc(S(=O)(=O)Nc2ccc3c(c2)C(=O)N([C@@H](C)CO)C[C@@H](C)[C@@H](CN(C)S(=O)(=O)c2cn(C)cn2)O3)cc1	-2	-18[16.7 µM]	-4	6	x
CCCCc1c(-c2ccccc2Br)ncn1CCc1ccccc1OC	4	24	x	26	x
CCNc1ccc(C(=O)OCC)cc1NC(=O)c1cc(S(=O)(=O)N2CCOCC2)ccc1C	x	62*	5	x	1
Cc1nc2ccc(C(=O)N3c4ccccc4N=C(c4ccc(C(F)(F)F)cc4)C3C(=O)NC(C)(C)C)cc2[nH]1 (stereo not given)	-1	89*	x	9	x
O=C(CN1c2cccc3cccc(c23)S1(=O)=O)NCCc1ccccc1	1	x	x	12	-1
COc1cc(/C=C(\C#N)C(=O)N2CCOCC2)ccc1OCc1ccccc1	0	-2	x	-7	5
CCc1nnc(NC(=O)C(NS(=O)(=O)c2ccccc2)C(C)C)s1 (stereo not given)	-1	10	-5	5	3
Cn1nc(C2CC2)cc1NC(=O)C1(C)CCN1C(=O)c1ccccc1CCc1ccccc1 (stereo not given)	0	64*	-22	x	4
COc1ccc(OC)c(C(=O)c2c(C)oc3cc(Br)c(O)c(CN(C)C)c23)c1	7	21	-10	x	35
O=C(Nc1ccc(CN2CCOCC2)cc1)c1ccc(F)cc1	0	-52	54*	7	-7
C1=CCN(c2nc(N3CCOCC3)nc(N3CCCc4ccccc43)n2)CC1	-5	-4	-9	x	-1
O=c1ccc2[n+]([O-])c3ccc(O)cc3oc-2c1	43*	30	x	-7	102*
CC1(Cc2ccc(C(F)(F)F)o2)C(=O)Nc2ccc(-c3cccc(C(F)(F)F)c3)cc21 (stereo not given)	-1	26	x	173*	0
O=C(/C=C/c1ccc(F)cc1)NNC(=O)CCN1CCN(Cc2ccccc2)CC1	0	3	52*	10	-3
COc1ccc(Cn2nnnc2CN(Cc2cc3cccc(C)c3[nH]c2=O)C2CCCC2)cc1	4	x	30	-13	30
CNC(=S)N/N=C/c1ccc(-c2ccc(Cl)c([N+](=O)[O-])c2)o1	0	7	-9	46*	9
N#Cc1c(N)n(C2CCCCC2)c2nc3ccccc3nc12	x	x	-6	43*	9
SMILES	AF4-AF9 inh	HIV Env fusion	PGC1a acetyl inh	GSIS activator	NSD2 inh
CN(C)c1ccnc(Nc2ccccc2)c1C#N	-7	9	-5	17	-1
COc1ccc(CNc2nc3nc(C)cc(C)n3n2)cc1OC	x	-7	-14	x	5
CCOc1cc(C(=O)OCC(=O)Nc2cc(C)on2)ccc1OCC(C)C	0	-57	x	-7	-4
COc1ccc(CCNC(=O)CCc2ccccc2)cc1OC	1	-7	11	60*	-4
CCN(CC)CCn1c(=N)n(CCO)c2ccccc21	x	x	0	x	3
Nc1nc(NCC2CCCO2)nc(Nc2ccc(F)cc2)c1[N+](=O)[O-] (stereo not given)	x	-57	7	-2	-1
COc1cc2c(cc1OC)-c1cc(Nc3ccccc3Br)nc(=O)n1CC2	-3	-5	-3	73*	0
CCN1C(=O)[C@H]2[C@@H](c3ccc(C(F)(F)F)cc3)N[C@]3(CCCN(Cc4ccccc4)C3=O)[C@H]2C1=O	3	78*	2	x	x
Cc1cc(C)nc(NS(=O)(=O)c2ccc(NC(=O)c3ccco3)cc2)n1	x	x	11	0	0
OCCCNc1cc(-c2ccnc(Nc3cccc(Cl)c3)n2)ccn1	-9	52	x	-8	x
Cc1ccc(C(=O)NCCc2csc(C)n2)cc1	2	-4	3	15	x
Cc1ccc(CCNC(=O)CCSCc2ccc(Cl)cc2)cc1	-10	23	-4	-3	-2
COCC(=O)N1C[C@H](C)[C@H](OC)CN(C)C(=O)c2ccc(NC(=O)Nc3cccc(F)c3)cc2OC[C@H]1C	x	x	5	-6	x
